Rab9 promoter act: activators of Rab9 promoter. Huh7 Rab9 promoter-luciferase reporter, luminescence, 24 h. Potency, µM (titrated, usually from 9.22 µM), without a hit: at the top dose activation, negative = inhibition, most hits filed as activators. 2.8% of 320,000 active; further: % of control where 0% means no effect; nearly all actives have a fitted effect of over 60% in size
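Luminescence read-out: Huh7 cells stably expressing Rab9-luciferase, treated 24 h with compound at 37 °C, then lysed with luciferase reagent for 10 min at ambient before reading.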
ELG1 genotox: induces genotoxicity in HEK293T cells with luciferase-tagged ELG1 | HEK293T ELG1-luciferase reporter, luminescence, 16 h | Potency, µM (doses to about 46 µM), inactives show top-dose activity change, positive = activation, hits mostly activators | 1.3% of 330,000 active | AID 504466; further: % of control where 0% means no effect; nearly all actives have a fitted effect of over 60% in size
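Reporter readout depends on ELG1 protein level, which increases with genetic stress. After 16 hr compound exposure at 37 °C, luciferase activity was quantified using ONE-Glo.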
SMN2 splice enh: enhancers of SMN2 splice variant expression. HEK293 SMN2-luciferase splicing reporter, luminescence, 30-36 h. Potency, µM (series often up to 46.1 µM), for inactives: at the top dose activity change, positive = activation, hits mostly activators. 2.8% of 210,000 active. AID 1458; further: % of control where 0% means no effect; nearly all actives have a fitted effect of over 55% in size
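qHTS luciferase splicing reporter: luminescence rises when SMN2 exon 7 is included in transfected HEK293 cells. Compound exposure lasted 30-36 h at 37C, with 4.5 mM final sodium butyrate as control, followed by a ONE-Glo read.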
NPC1 prom act: activators of NPC1 promoter; Huh7 NPC1 promoter luciferase reporter, 24 h; Potency, µM (highest dose often 9.22 µM), inactives show at the top dose activation, most hits filed as activators; 2.4% of 320,000 active; AID 485313; further: % of control where 0% means no effect; nearly all actives have a fitted effect of over 60% in size
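Luminescence from an NPC1 promoter-driven luciferase reporter in stably transfected Huh7 cells was measured after 24 h compound treatment at 37 °C, followed by 10 min ambient incubation with luciferase detection reagent.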
FLuc counter: inhibits or activates purified firefly luciferase, miR-21 counter-screen; 6.9% of 360,000 active; AID 588342; P08659; purified FLuc, Km substrates, luminescence inhibition; Potency, µM (top dose mostly 57.5 µM), for the others: top-dose activity change, negative = inhibition, hits mostly inhibitors;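 further: plate controls were vehicle for no effect and reference inhibitor for full effect; nearly all actives have a fitted effect of over 55% in size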
Target sequence (P08659 whole entry, looked up): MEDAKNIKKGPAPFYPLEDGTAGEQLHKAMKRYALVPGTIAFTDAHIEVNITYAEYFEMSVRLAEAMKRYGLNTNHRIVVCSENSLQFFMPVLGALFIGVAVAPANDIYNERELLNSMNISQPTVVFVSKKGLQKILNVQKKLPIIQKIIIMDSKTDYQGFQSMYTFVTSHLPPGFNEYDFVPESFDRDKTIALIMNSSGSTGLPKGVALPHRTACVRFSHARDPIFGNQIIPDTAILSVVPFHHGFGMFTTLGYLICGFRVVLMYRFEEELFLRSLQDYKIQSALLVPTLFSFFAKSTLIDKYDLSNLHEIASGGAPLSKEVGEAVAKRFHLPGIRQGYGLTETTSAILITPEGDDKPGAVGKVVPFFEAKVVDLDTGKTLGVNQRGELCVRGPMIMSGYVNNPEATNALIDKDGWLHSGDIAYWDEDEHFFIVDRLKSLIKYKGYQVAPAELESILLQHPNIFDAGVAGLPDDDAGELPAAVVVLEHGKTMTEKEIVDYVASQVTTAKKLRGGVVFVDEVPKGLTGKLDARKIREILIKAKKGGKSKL
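Purified P. pyralis luciferase, 10 nM final, with Km-level 10 uM D-luciferin and 10 uM ATP in 50 mM Tris acetate pH 7.5, 10 mM Mg acetate, 0.01% Tween-20, 0.05% BSA; 6-point qHTS titration about 60 µM downward; luminescence read.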
KinaseGlo FLuc: counter-screen: inhibitors of Kinase-Glo firefly luciferase; Potency, µM (top dose mostly 38.3 µM), for the others: at the highest dose activity change, negative = inhibition, most hits filed as inhibitors; 0.28% of 200,000 active; Kinase-Glo luciferase, ATP luminescence, 8 min; AID 1379; Q27757; further: on the % scale 0 is the no-effect control and ±100 the full control effect; nearly all actives have a fitted effect of over 60% in size
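Substrate mix (final 50 mM imidazole pH 7.2, 50 mM KCl, 7 mM MgCl2, 10 uM ATP, 0.01% Tween 20, 0.05% BSA) plus pin-tool compound, then Kinase-Glo detection mix; 8 min ambient, luminescence read.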
Active calls of the source: *; ? = inconclusive; / = no result shown; [ ] = dose if it differs, or a comment. Only some compounds are listed: those with a hit (about 7.3% of all), similar ones and a draw of the others. The call rests on the fitted dose curve; in most records, active means well fitted curve in the direction sought with a large enough effect; inconclusive means small, poorly fitted or top-dose-only effect, or another doubt; inactive means no such curve, though single readings can be large; an effect the other way counts as inactive or inconclusive. Potency means the concentration at half of the fitted maximal effect.

SMILES	Rab9 promoter act	ELG1 genotox	SMN2 splice enh	NPC1 prom act	FLuc counter	KinaseGlo FLuc
Cc1cc2[nH]c(=O)c(=O)[nH]c2cc1S(=O)(=O)Nc1ccccc1F	6.9%	-6.9%	/	-3.8%	-3.9%	/
O=C(/C=C/Nc1ccccc1F)c1ccc(Br)cc1	0.794µM*	1.03µM*	5.01µM*	0.562µM*	0.477µM*	-10.6%
Cc1cc(NC(=O)COC(=O)[C@H](Cc2c[nH]c3ccccc23)NC(=O)c2ccc(F)cc2)no1	6.7%	-1.7%	-1.2%	-2.3%	16.9µM*	2.7%
COC(C)(C)CCCC(C)C/C=C/C(C)=C/C(=O)O (stereo unspecified)	/	/	-3.4%	/	/	1.0%
Cc1nc(Cl)sc1C(=O)Nc1ccccc1	-0.5%	0.0%	-13.0%	-2.4%	-16.5%	-1.7%
CCc1cc(C(=O)NCc2ccccc2)no1	/	/	18.2%	/	-17.4%	/
COc1ccc(N2CCN(S(=O)(=O)c3ccc4oc(=O)c5ncn(C)c5c4c3)CC2)cc1	/	/	/	/	0.1%	/
COC(=O)c1ccccc1NC(=O)CN(c1ccc(OC)cc1)S(C)(=O)=O	-3.2%	-3.1%	-7.7%	-5.5%	-1.6%	-0.6%
Cc1c(/C=C/C(=O)c2ccc(C(C)C)cc2)cnn1C	?	?	-15.5%	11.0%	1.9µM*	-1.7%
COc1cccc(/C=N/NC(=O)c2nnn(-c3nonc3N)c2-c2cccs2)c1	1.0%	-5.4%	/	8.1%	?	/
CCc1noc(C)c1C(=O)Nc1nc2ccc(S(C)(=O)=O)cc2s1	4.0%	14.8%	/	22.2%	2.39µM*	/
COc1cccc(C(=O)Nc2ccc3c(C)cc(=O)oc3c2)c1	0.708µM*	2.31µM*	/	1.12µM*	1.9µM*	/
O=C(NCCSc1ccc(Cl)cc1)c1ccc(CN2CCOCC2)cc1	-6.0%	-3.4%	/	-4.1%	-8.5%	-4.1%
CCOC(=O)c1c(-c2ccc(OC)cc2)oc2ccc(OCc3ccccc3C)cc12	/	/	3.9%	/	-2.1%	/
CCc1ccccc1OCC(=O)Nc1cccc(S(=O)(=O)NC2=NCCC2)c1	1.2%	1.0%	/	1.7%	19µM*	/
CC(OC(=O)c1cc2c(s1)CCCCC2)C(=O)NC(N)=O (stereo unspecified)	1.9%	-4.8%	-0.3%	3.0%	23.9µM*	-0.8%
COc1cccc(CNC(=O)c2ccc(CN3CC(=O)N4CCCCC4C3=O)cc2)c1 (stereo unspecified)	/	/	/	/	-5.8%	/
CCc1ccc(NC(=S)N2CCCCCCC2)cc1	?	?	15.8µM*	?	4.78µM*	0.7%
CCCN1Cc2cccc(C(=O)Nc3ccc(CN4CCCC4)cc3)c2C1=O	-16.8%	1.3%	-2.2%	0.4%	16.9µM*	-0.8%
Cc1cccc(C(=O)Nc2ccc(C(=O)/C=C/c3cccnc3)cc2)c1	16.6%	?	25.6%	13.2%	-6.9%	0.1%
Cc1ccc(C(=O)c2oc3nc(C)cc(C)c3c2N)cc1	-10.1%	1.7%	-4.0%	-0.5%	13.5µM*	-4.0%
COc1cccc(NC(=O)Nc2cc(C)ccc2F)c1	19.6%	6.6%	22.3%	28.6%	23.9µM*	-2.6%
Cc1cc(C)cc(NC2=C(N)C(=O)c3ccccc3C2=O)c1	?	?	/	?	15.1µM*	/
CC(=O)c1ccc(Nc2nc(-c3cccnc3)cs2)cc1	21.4%	?	/	4.0%	?	/
